System: Plasmodium falciparum NF54
Assay: growth inhibition relative to untreated control; higher = more inhibition
Settings: 72 h
Procedure, shortened: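 P. falciparum NF54 ring stages (1% hematocrit, 1% parasitemia, 100 μL/well in 96-well half-area dark plates) were exposed for 72 h at 37 °C to single 5 μM or 1 μM doses of Pathogen Box compounds. The medium was minimal RPMI or minimal RPMI plus chorismate end-products (2.2 μM folate, 7.3 μM pABA, 7.3 μM pHBA, 111 μM tyrosine, 90 μM phenylalanine, tryptophan). Growth inhibition was read by SYBR Green, normalised to untreated controls, with uninfected erythrocytes as background.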

[1] = 1 µM, MM + chorismate end-products (CM screening medium)
[2] = 5 µM, MM + chorismate end-products (CM screening medium)

Row | SMILES | growth inhibition [1] | growth inhibition (1 µM, minimal medium (MM)) | growth inhibition [2] | growth inhibition (5 µM, minimal medium (MM))
1 | COc1cccc(CC(=O)N2CCC(n3c(C)nc4ccc(F)cc43)CC2)c1 | > 100% | > 100% | > 100% | 95.6%
2 | Cc1ccc(NC(=O)CC2COc3ccccc3O2)cc1Cl (stereo not drawn) | 23.4% | 10.6% | < 0% | < 0%
3 | O=C(Nc1ccc2c(c1)B(O)OC2)c1ccccc1C(F)(F)F | 69.1% | 67.8% | 74.6% | 87%
4 | Cc1ccc(NC(=O)c2cc(S(=O)(=O)NC(C)(C)C)ccc2C)nc1 | 70.6% | 52.9% | 93% | 94.5%
5 | O=C(Nc1ccnc(-c2cccnc2)n1)c1cc(C(F)(F)F)cc(C(F)(F)F)c1 | 13.6% | 20.9% | 93.8% | 86.6%
6 | COc1cncc(-c2cncc(N3CCN(c4ccncc4)CC3)n2)c1 | > 100% | > 100% | 97.4% | 89.1%
7 | CC1(C)Cc2c(c(N3CCOCC3)nc3snc(Br)c23)CO1 | 79.2% | 74.4% | 53.9% | 19.1%
8 | CC1CC1C(=O)NC1CCN(CC2(c3ccccc3)CCCCC2)CC1 (stereo not drawn) | 96.1% | 94.5% | 90.8% | 92%
9 | O=C(C1CCN(c2nnc(-n3cccc3)s2)CC1)N1CCC(Cc2ccccc2)CC1 | 6.31% | 8.02% | 48.7% | 8.81%
10 | CC(=O)Oc1ccccc1C(=O)Nc1ncc([N+](=O)[O-])s1 | < 0% | 4.44% | 12% | < 0%
11 | CCCCc1ccc(NC(=O)Nc2ccc(O[C@H]3CCCC[C@@H]3N(C)c3ccccc3)c(F)c2)cc1 | 17.3% | < 0% | 98.1% | 85.4%
12 | CCN(CC)CCCN1CCN(C(=O)c2cccc(-c3noc(C(F)(F)F)n3)c2)CC1 | 86.3% | 84.9% | 95.3% | 87%

Source: the supplement of paper PMC6763611
